# Only some compounds are listed: those with a hit (about 2.4% of all), similar ones and a draw of the others.
# ULK1 inh: ULK1 kinase inhibitors, primary screen, biochemical, AlphaScreen | Serine/threonine-protein kinase ULK1 (Homo sapiens), O75385 | AlphaScreen Atg13 phosphorylation by ULK1, luminescence | inhibition, % at 5.96 µM | 30,000 tested, 1.9% active; in the data active = inhibition above about 43%
# ASK1 primary: ASK1 kinase inhibitors, primary screen, biochemical, AlphaScreen | Mitogen-activated protein kinase kinase kinase 5 (Homo sapiens), Q99683 | AlphaScreen MKK6 phosphorylation by ASK1, luminescence | inhibition, % at 7.44 µM | 22,000 tested, 0.99% active; in the data active = inhibition above about 35%
# TruHits interf: AlphaScreen signal interference by compounds, dose response, artefact control for ASK1 inhibitor project, biochemical, TruHits beads | shares compounds with ASK1 primary | signal interference counterscreen | IC50, µM | 220 tested, 20% active | AID 1159604, 2016;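 active = IC50 of 10 µM or lower in the counterscreen; inactive = IC50 above 10 µM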;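 also: loss of AlphaScreen light from TruHits beads alone with no ASK1 enzyme present; potency of signal reduction so a low IC50 flags an assay artifact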
# A number is an active result; . = inactive; / = no result shown; ! = not confirmed by another sample.
SMILES,ULK1 inh,ASK1 primary,others
O=C(Nc1ccccc1)c1ccccc1Nc1ccnc(Nc2ccc(N3CCOCC3)cc2)c1,.,37,TruHits interf=.
CNS(=O)(=O)c1ccccc1Nc1cc(NC(=O)Cc2ccc(OC)cc2)ncc1C(F)(F)F,57,.,
CCN(CC)c1nc(NCCc2ccc(O)cc2)nc(Nc2nc3ccccc3n2C)n1,.,.,
Nc1nc(Nc2ccc(N3CCOCC3)cc2)cc(NC2CCN(Cc3ccccc3)CC2)n1,.,43.0!,TruHits interf=.
CC(=O)Nc1ccc(NC(=O)Cc2cn(-c3ccc(Nc4ccc(-n5ccnc5)cc4)nn3)c3ccccc23)cc1,.,.,
COC(CNc1nccc(Nc2ccncn2)n1)c1cccs1 (stereo unspecified),.,.,
Oc1ccc(CCNc2nc(N3CCN(Cc4ccc5c(c4)OCO5)CC3)nc3c2ncn3-c2ccccc2)cc1,.,.,
O=C(NCCCN1CCCC1=O)c1csc(N2CCC(N3CCOCC3)CC2)n1,.,.,
Oc1ccc(CCNc2nc(N3CCN(Cc4ccc5c(c4)OCO5)CC3)nc3c2ncn3-c2ccsc2)cc1,.,37.9,TruHits interf=.
O=C(NCCO)c1ccc2nc(NCCCN3CCCC3=O)sc2c1,.,.,
CNC(=O)c1ccccc1Nc1cc(NC(=O)Cc2ccccc2F)ncc1C(F)(F)F,53,.,
NNc1nc(NN)nc(Nc2ccccc2)n1,.,/,
Nc1nc(NCc2cccc(C(F)(F)F)c2)cc(N2CCCC2CO)n1 (stereo unspecified),.,.,
Cc1nc(C)n(-c2ccc(Nc3nccc(-c4cc(F)cc(-c5cn[nH]c5C)c4)n3)cc2)n1,.,35.6,TruHits interf=.
COc1cc2nc(Nc3cccc(N(C)C)c3)nc(Nc3ccc(NC(C)=O)cc3)c2cc1OC,.,55,TruHits interf=8.7
Cc1ncn(-c2ccc(Nc3nccc(-c4cc(F)cc(-c5cn[nH]c5C)c4)n3)cc2)n1,.,48.1,TruHits interf=.
CCN(CC)C(=O)C1CCCN(c2nc3ncnc(NCc4ccccc4)c3[nH]2)C1 (stereo unspecified),.,.,
c1cc(-n2cnc3c(Nc4ccc(N5CCOCC5)cc4)nc(N4CCN(Cc5ccc6c(c5)OCO6)CC4)nc32)cs1,.,51,TruHits interf=.
COc1ccc(CNC(=S)N/N=C/c2cccc(OC)c2OC)cc1,.,/,
CC(=O)c1cccc(-c2nc(C(=O)NCCO)cs2)c1,.,.,
COc1cc(-c2cn[nH]c2)c(F)cc1NC(=O)C1COc2ccccc2C1 (stereo unspecified),.,.,
COc1cc2nc(Nc3ccc(N4CCOCC4)cc3)nc(NCCCN3CCCC3=O)c2cc1OC,.,.,
Cc1c[nH]c2ncnc(-c3ccc(NC(=O)Nc4ccccc4)cc3)c12,.,39,TruHits interf=.
CCN(CC)c1nc(NCCOc2ccccc2)nc(N2CCN(Cc3ccc4c(c3)OCO4)CC2)n1,.,.,
O=C(NC1CCN(Cc2ccccc2)CC1)c1csc(NCCN2CCOCC2)n1,.,.,
SMILES,ULK1 inh,ASK1 primary,others
COc1ccc2c(c1)CC(C(=O)Nc1ccc(-c3cn[nH]c3)cc1OCCOCc1ccccc1)CO2 (stereo unspecified),.,43,TruHits interf=.
O=C(NCC(O)c1ccc(Cl)cc1)c1cc(-c2cc3cn[nH]c3cc2F)cc2c1OCC2 (stereo unspecified),.,.,
COc1ccc(CC(=O)Nc2cc(Nc3ccccc3NC(C)=O)c(C(F)(F)F)cn2)cc1,.,.,
OCCNc1nc(N2CCC(N3CCOCC3)CC2)nc2c1ncn2C1CCCCC1,.,.,
COc1cc(Nc2cc(Nc3cnccn3)ncn2)cc(OC)c1OC,.,.,
COc1cc(N2CCOCC2)ccc1Nc1cc(Nc2cccc3c2C(=O)N(C)C3)c(C(F)(F)F)cn1,.,.,
O=C(Cc1ccccc1F)Nc1cnn(-c2cccc(C(=O)Nc3ccc(N4CCOCC4)cc3)c2)c1,.,.,
CC(C)NC(=O)c1cccc(NC(=O)Nc2ccc(-c3ncnc4nc[nH]c34)cc2)c1,.,.,
C=C1c2cccc(O)c2C(O)=C2C(=O)[C@]3(O)C(O)=C(C(N)=O)C(=O)[C@@H](N(C)C)[C@@H]3[C@@H](O)[C@H]12,64,/,
O=C(Nc1ccc2c(c1)OCO2)c1cc(NC2CCC(O)CC2)nc2ccccc12 (stereo unspecified),.,.,
COc1cc2nc(Nc3nccc4ccccc34)nc(Nc3ccc(NC(C)=O)cc3)c2cc1OC,.,69,TruHits interf=.
O=C1CCCN1CCCNc1ccnc(N2CCC(N3CCOCC3)CC2)n1,.,.,
O=C(Cc1cn(-c2ccc(Nc3ccc(C(F)(F)F)cc3)nn2)c2ccccc12)NCCCN1CCCC1=O,.,.,
CNC(=O)c1ccccc1Nc1cc(NC(=O)C2CCc3ccccc32)ncc1C(F)(F)F (stereo unspecified),.,.,
COc1ccc(CCNc2nc(Nc3ccc(N4CCOCC4)cc3)nc3c2ncn3-c2ccccc2)cc1,.,36.9,TruHits interf=.
Cc1cc(NC2CC2)nc(N2CCC(N3CCOCC3)CC2)n1,.,.,
COc1ccc(CCNc2nc(Nc3ccc(N4CCOCC4)cc3)nc3c2ncn3C(C)C)cc1,.,.,
COc1cccc(CN(CCN)C(=O)Nc2ccc(-c3cn[nH]c3)cc2OCCCO)c1,78,.,
CCCNc1nc(Nc2cccc(N(C)C)c2)nc2cc(OC)c(OC)cc12,.,.,
NC(=O)c1ccc2nc(NCCN3CCOCC3)sc2c1,.,.,
c1cc(-c2cncc(N3CCOCC3)c2)nc(Nc2ccc(OCCN3CCOCC3)cc2)n1,.,.,
COc1cc2nc(Nc3ccc(N4CCOCC4)cc3)nc(NCCOc3ccccc3)c2cc1OC,.,56.8,TruHits interf=5.83
COc1cc2nc(Nc3ccc(N4CCOCC4)cc3)nc(Nc3ccccc3)c2cc1OC,.,56,TruHits interf=8.5
Cc1ccc(-c2cccc3cnc(Nc4ccc(-n5cnc(C)n5)cc4)nc23)cn1,.,39,TruHits interf=.
COc1cc(Nc2nc(Nc3ccccn3)nc3c2ncn3C(C)C)cc(OC)c1OC,.,.,
SMILES,ULK1 inh,ASK1 primary,others
Cn1cnnc1-c1ccc(Nc2nccc(-c3ccc(NS(C)(=O)=O)cc3)n2)cc1,.,.,
O=C1CCc2cc(S(=O)(=O)N3CCCNCC3)ccc2N1,.,.,
Cc1cc(-c2ccc(N=Nc3ccc4c(S(=O)(=O)O)cc(S(=O)(=O)O)c(N)c4c3O)c(C)c2)ccc1N=Nc1ccc2c(S(=O)(=O)O)cc(S(=O)(=O)O)c(N)c2c1O,57,/,
CN1CCN(c2ccc(-c3cncc(C(=O)NCCO)c3)cc2)CC1,.,.,
CC(=O)Nc1ccc(Nc2cc(C)nc(Nc3ccc(C(F)(F)F)cc3)n2)cc1,.,.,
COc1cc2nc(Nc3ccncn3)nc(N)c2cc1OC,.,.,
c1ccc(CN2CCC(Nc3cc(Nc4ccc(N5CCOCC5)cc4)ncn3)CC2)cc1,.,.,
CCN(CC)c1nc(Nc2ccc(N3CCOCC3)cc2)nc(Nc2ccc3ncccc3c2)n1,.,.,
O=C(O)c1cc(O)c2c(c1)[C@@H]([C@H]1c3cc(C(=O)O)cc(O)c3C(=O)c3c(O[C@H]4O[C@H](CO)[C@@H](O)[C@H](O)[C@H]4O)cccc31)c1cccc(O[C@H]3O[C@H](CO)[C@@H](O)[C@H](O)[C@H]3O)c1C2=O,67,/,
Cc1cc(Nc2ncc(Cl)c(Nc3ccccc3C(N)=O)n2)ccc1N1CCOCC1,70,.,
CCNc1ncc(C)c(NCCOc2ccccc2)n1,.,.,
COC(=O)c1cc(NC(=O)CCCN(C)C)cc(-n2ncc3cc(Nc4ccccc4Cl)ccc32)c1,.,.,
COc1ccc(CCNc2nc(Nc3ccc(N4CCOCC4)cc3)nc3cc(OC)c(OC)cc23)cc1,.,52.8,TruHits interf=6.78
Cc1ncn(-c2ccc(Nc3nccc(-c4ccc(C#N)c(N5CCCC5)c4)n3)cc2)n1,.,.,
Cc1cnc(Nc2ccc(N3CCOCC3)cc2)nc1NCc1ccccc1,.,37.4,TruHits interf=.
O=C(NCCN1CCOCC1)c1cccc(-n2ncc3cc(Nc4c(F)cccc4[N+](=O)[O-])ccc32)c1,.,44.0,TruHits interf=.
OC1CCN(c2ccc(Nc3nccc(-c4cc(F)cc(N5CCN(C6CC6)CC5)c4)n3)cc2)CC1,54.7,40.6,TruHits interf=.
CC(C)n1cnc2c(NC3CCN(Cc4ccccc4)CC3)nc(Nc3ccncn3)nc21,.,.,
COc1cccc(CNC(=O)Nc2ccc(-c3ncnc4[nH]ccc34)cc2)c1,.,.,
COc1cc2nc(Nc3ccncc3)nc(Nc3ccc(NC(C)=O)cc3)c2cc1OC,.,.,
